Results on 29 compounds are retold here after PubChem BioAssay (Tox21).

Records with an inconclusive call do not appear. A number with no mark means an inactive call. Activity calls are given as the source filed them. Unless noted, calls come from the whole dose curve; as a rule, active = well fitted curve in the direction sought with a large enough effect in the repeat runs; inconclusive = weak or mixed curves; inactive = no such curve, though single readings can be large; an effect the other way counts as inactive or inconclusive.

Assay [1] can be described thus: qHTS assay to identify small molecule antagonists of the estrogen related receptor (ERR) signaling pathway from Tox21 library - cell viability counter screen (AID 1224834). Note: nearly all actives have a fitted effect of over 30% in size. Note: potency is the fitted concentration of half-maximal effect. Put shortly: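 ERR cells, 2,000/well; 6 h settle at 37 C/5% CO2; pin-tool compound transfer in DMSO; 17.5 h at 37 C; CellTiter-Fluor, 30 min; fluorescence intensity.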
(qHTS replaces the single test concentration by a dilution series.)

Assay [2] concerns the target Luciferin 4-monooxygenase (Photinus pyralis) (UniProt P08659). The experiment in a line: qHTS assay to identify small molecule inhibitors of firefly luciferase (AID 1224835). Note: nearly all actives have a fitted effect of over 25% in size. Note: potency is the fitted concentration of half-maximal effect. Put shortly:
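Biochemical qHTS: compounds run as interplate titrations against purified firefly enzyme, with D-luciferin and ATP each at its KM concentration. Light output recorded by CCD imaging.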

Assay [3] can be described thus: qHTS assay to identify small molecule antagonists of the constitutive androstane receptor (CAR) signaling pathway - cell viability counter screen (AID 1224837). Note: series mostly up to about 92 µM; nearly all actives have a fitted effect of over 45% in size. Put shortly:
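Viability was measured with CellTiter-Fluor in a HepG2 line carrying stably transfected hCAR and a CYP2B6-2.2kb construct. Cells were exposed for 23 hr at 37 C to 15 compound concentrations with 50 nM CITCO as agonist.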

In assay [4] the target is Nuclear receptor subfamily 1 group I member 3 (Homo sapiens) (UniProt Q14994). As to the kind of experiment: qHTS assay to identify small molecule antagonists of the constitutive androstane receptor (CAR) signaling pathway (AID 1224838).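 Note: HepG2 cells stably expressing hCAR with CYP2B6 luciferase reporter stimulated by CITCO; nearly all actives have a fitted effect of over 40% in size.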 Put shortly: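 Antagonist mode used CITCO at a final 50 nM to activate CAR in human hepatoma HepG2 cells carrying stable hCAR and a 2.2 kb CYP2B6 promoter-luciferase construct. Compounds were tested at 15 concentrations over 24 h, with luminescence as the end point.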

Assay [5] shares this target. As to the kind of experiment: qHTS assay to identify small molecule agonists of the constitutive androstane receptor (CAR) signaling pathway (AID 1224839). Note: nearly all actives have a fitted effect of over 15% in size. Note: potency is the fitted concentration of half-maximal effect. Put shortly: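 Cells were plated and incubated 4 hrs, then dosed with compounds at 15 concentrations. PK11195 was added to 0.75 uM final. After 24 hrs at 37 C, luciferase luminescence was measured.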
Assay [6] in a line: qHTS assay to identify small molecule antagonists of the estrogen related receptor signaling pathway with the pleiotropic PPARgamma coactivator (PGC) from Tox21 10K library - cell viability counter screen (AID 1224840; active = well fitted cell-killing curve with a large enough effect in the repeat runs, not every such curve was filed as active; note: nearly all actives have a fitted effect of over 40% in size). Put shortly: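 Multiplexed viability counter screen in the PGC/ERR cell line: cells treated with DMSO-dissolved compounds for 17.5 hours at 37 C, then viability measured as CellTiter-Fluor fluorescence.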

Assay [7] in a line: qHTS assay to identify small molecule agonists of the constitutive androstane receptor (CAR) signaling pathway - cell viability counter screen (AID 1224836). Note: series mostly up to about 92 µM; nearly all actives have a fitted effect of over 45% in size. Put shortly:
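Cells were seeded and incubated 4 hrs. Compounds were added across 15 concentrations together with PK11195 at 0.75 uM final. Plates were incubated 23 hrs at 37 C. CellTiter-Fluor was added and fluorescence measured.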

Assay [8] is described as follows: qHTS assay to identify small molecule antagonists of the estrogen related receptor signaling pathway with the pleiotropic PPARgamma coactivator (PGC) from Tox21 10K library (AID 1224841; call rule not given here; note: actives are mostly falling curves and most rising ones were filed inactive; nearly all actives have a fitted effect of over 50% in size; note: potency is the fitted concentration of half-maximal effect). Put shortly: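 Steps: plate 2,000 PGC/ERR cells per well; incubate 6 h at 37 C with 5% CO2; transfer compounds from DMSO stocks by pin tool; incubate 18 h at 37 C; add One-Glo; measure luminescence 30 min later.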

Assay [9] can be described thus: qHTS assay to identify small molecule agonists of the estrogen related receptor signaling pathway with the pleiotropic PPARgamma coactivator (PGC) from Tox21 10K library (AID 1224842). Note: nearly all actives have a fitted effect of over 15% in size. Put shortly: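 PGC/ERR reporter cell line, 2,000 cells per well, incubated 6 h at 37 C before 23 nL compound in DMSO was added. After 18 h at 37 C, One-Glo luminescence read following 30 min at room temperature.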

Luciferin 4-monooxygenase (Photinus pyralis), sequence (P08659 whole entry, looked up): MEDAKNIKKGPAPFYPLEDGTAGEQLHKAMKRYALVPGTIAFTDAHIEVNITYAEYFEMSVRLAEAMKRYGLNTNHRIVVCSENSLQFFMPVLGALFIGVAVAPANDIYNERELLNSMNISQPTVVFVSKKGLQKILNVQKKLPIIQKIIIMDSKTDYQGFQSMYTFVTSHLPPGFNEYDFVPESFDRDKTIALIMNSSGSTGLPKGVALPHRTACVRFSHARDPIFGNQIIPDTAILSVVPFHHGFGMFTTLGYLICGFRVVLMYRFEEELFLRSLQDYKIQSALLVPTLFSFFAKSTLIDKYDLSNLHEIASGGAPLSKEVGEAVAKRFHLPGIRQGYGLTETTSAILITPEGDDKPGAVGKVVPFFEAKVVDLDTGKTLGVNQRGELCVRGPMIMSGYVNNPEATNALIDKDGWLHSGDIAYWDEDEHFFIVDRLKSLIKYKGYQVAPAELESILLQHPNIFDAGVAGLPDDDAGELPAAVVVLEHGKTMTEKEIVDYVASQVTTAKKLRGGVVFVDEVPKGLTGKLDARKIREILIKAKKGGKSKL
Nuclear receptor subfamily 1 group I member 3 (Homo sapiens), sequence (Q14994 whole entry, looked up): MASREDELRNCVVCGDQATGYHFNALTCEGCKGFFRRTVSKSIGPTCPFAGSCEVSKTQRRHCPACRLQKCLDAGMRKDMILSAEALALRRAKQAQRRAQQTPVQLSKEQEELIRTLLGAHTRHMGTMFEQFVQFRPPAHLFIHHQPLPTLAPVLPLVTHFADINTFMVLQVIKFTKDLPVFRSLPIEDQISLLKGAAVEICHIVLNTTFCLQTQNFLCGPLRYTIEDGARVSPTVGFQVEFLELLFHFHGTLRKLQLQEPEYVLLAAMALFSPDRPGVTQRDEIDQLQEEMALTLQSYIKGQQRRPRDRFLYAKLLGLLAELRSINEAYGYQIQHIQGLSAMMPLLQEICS

For the compound `CCCCCCCCNC`, the Potency entry in assay [1], in assay [2], in assay [3], in [4], in assay [5] and in assay [6] was “inactive” throughout.

As for `Cc1ccc2c(Cl)cc(Cl)c(O)c2n1`, the Potency result in [1], in assay [2], in assay [7] and in [6] was “inactive” in each case.

For the compound `CO[C@@H]1COCC[C@@H]1N[C@@H]1CC[C@@](C(=O)N2CCc3ncc(C(F)(F)F)cc3C2)(C(C)C)C1`, the Potency result in assay [1], in assay [2], in [3], in assay [4], in assay [5] and in assay [6] was “inactive” throughout.

`CC(O)C(C)O` (stereo unspecified): the Potency result in assay [1], in [2], in assay [3], in assay [4], in [5] and in assay [6] was “inactive” in each case.

In the case of `c1ccc(CCNc2nc(-c3ccccc3)cs2)cc1`, the Potency entry in assay [1], in assay [3], in [4] and in assay [6] was “inactive” throughout. Further, the figures for the Potency in assay [2] and in [5] were 3.47 µM (active) and 7.5 µM (active), respectively.

For the compound `CCc1cnc(C(=O)O)c(C(=O)O)c1`, the Potency entry in assay [1], in assay [2], in assay [3], in assay [4], in [5] and in assay [6] was “inactive” in each case.

For `Cc1ccc2ccccc2c1[N+](=O)[O-]`, the Potency entry in [1], in assay [2], in [3], in assay [4], in assay [5] and in assay [6] was “inactive” in each case.

Consider `CC[C@H](NC(C)C)[C@H](O)c1ccc(O)c2[nH]c(=O)ccc12`, for which the Potency entry in assay [1], in assay [2], in [7], in [4], in [5] and in [6] was “inactive” throughout. Further, the Potency result in assay [8] and in assay [9] was “inactive” in each case.

On to `C/C(=C(\CCO)SS/C(CCO)=C(\C)N(C=O)Cc1cnc(C)nc1N)N(C=O)Cc1cnc(C)nc1N`, for which the Potency result in [1], in [2], in assay [7], in assay [6], in assay [8] and in [9] was “inactive” in each case.

With `Nc1ncnc2c1ncn2[C@@H]1O[C@H](CO)[C@@H](O)[C@H]1O`, the Potency result in assay [1], in assay [2], in [7], in assay [4] and in [6] was “inactive” in each case.

For `COc1ccnc2c1CCCCC2S(=O)c1nc2ccccc2[nH]1` (stereo unspecified), the Potency result in assay [1], in assay [7], in assay [3], in assay [4] and in assay [6] was “inactive” throughout. In assay [5], the Potency is 23.7 µM (active).

`CCCC1CCOC(C)S1` (stereo unspecified): the Potency entry in assay [1], in [2], in assay [3] and in assay [6] was “inactive” throughout.

As for `CC(=O)Oc1cccc2c1C(=O)c1c(OC(C)=O)cc(C(=O)O)cc1C2=O`, the Potency was 29.8 µM (active) in assay [1] and 21.1 µM (active) in assay [8]. Further, the Potency result in assay [2], in assay [4], in assay [5], in assay [6] and in [9] was “inactive” in each case.

On to `CC(C)CCCCCCCOC(=O)c1ccc(C(=O)OCCCCCCCC(C)C)c(C(=O)OCCCCCCCC(C)C)c1`, for which the Potency entry in [1], in assay [7], in assay [3], in [4], in [5] and in [6] was “inactive” each time. For the same compound, the Potency entry in assay [9] was “inactive”.

For the compound `CCOCCn1c(N2CCCN(C)CC2)nc2ccccc21`, the Potency entry in assay [1], in assay [2], in assay [3] and in [6] was “inactive” throughout.

On to `CCCCCCC/C=C/C=O`, for which the Potency entry in [1], in assay [7], in [3], in assay [4] and in assay [5] was “inactive” each time.

`CCOc1ccc(NC(C)=O)cc1N`: the Potency result in assay [1], in [7], in assay [3], in assay [4], in assay [6] and in assay [8] was “inactive” each time. Moreover, the Potency result in assay [9] is “inactive”.

On to `C=C[Si](OCC)(OCC)OCC`, for which the Potency entry in [1], in assay [7], in [3] and in [6] was “inactive” each time.

As for `CCN(CC)CC(=O)OCC(=O)[C@@]1(O)CC[C@H]2[C@@H]3CCC4=CC(=O)CC[C@]4(C)[C@H]3[C@@H](O)C[C@@]21C`, the Potency result in assay [1], in assay [7], in assay [3], in assay [4] and in [5] was “inactive” throughout.

Take `C=CC(C)(O)CC/C=C(/C)CCC=C(C)C` (stereo unspecified): the Potency entry in assay [1], in [2], in assay [3] and in [6] was “inactive” throughout.

With `O=C(O)CNc1ccccc1`, the Potency entry in [1], in assay [7], in assay [3], in [4], in assay [5] and in assay [6] was “inactive” each time. Besides, the Potency entry in assay [8] and in assay [9] was “inactive” throughout.

As for `C=CC(C)CCC=C(C)C` (stereo unspecified), the Potency entry in assay [1], in assay [7], in assay [3] and in assay [6] was “inactive” each time.

For the compound `CC(C)(C)c1ccc(CCC=O)cc1`, the Potency entry in [1], in assay [7], in assay [3], in assay [4] and in assay [5] was “inactive” in each case.

Take `CCCN(C1CCN(C(=O)C2CCNCC2)CC1)[C@@H]1CCc2ccc(OC)cc2C1`: the Potency result in assay [1], in assay [2], in [4], in [5], in assay [6] and in assay [8] was “inactive” throughout. For the same compound, the Potency entry in assay [9] is “inactive”.

`Cc1c(Cl)cccc1Nc1ccccc1C(=O)O`: the Potency result in assay [1], in assay [7], in assay [3], in assay [4], in [5] and in [6] was “inactive” in each case.

Take `CCCCOc1ccc(N)cc1`: the Potency entry in [1], in assay [7], in assay [3], in assay [4], in assay [6] and in [8] was “inactive” throughout.

As for `CCCCCC1CCC(=O)O1` (stereo unspecified), the Potency entry in [1], in [2], in [3], in [6], in assay [8] and in assay [9] was “inactive” in each case.

As to `CC(C)(C)N`, the Potency entry in assay [1], in [2], in assay [4], in [5] and in assay [6] was “inactive” throughout.

Regarding `Clc1cc(Cl)c2c(c1)N=C1CCCCCN1C2`, the Potency entry in [1], in assay [7], in assay [3], in [4], in [6] and in [8] was “inactive” each time. Besides, in assay [9], the Potency result is “inactive”.
